According to PubChem BioAssay AID2017 (National Center for Advancing Translational Sciences (NCATS), 2009):
Results filed as inconclusive are left out. Activity calls are given as the source filed them. The call rests on the fitted dose curve; in most records, active means well fitted curve in the direction sought with a large enough effect; inconclusive means small, poorly fitted or top-dose-only effect, or another doubt; inactive means no such curve, though single readings can be large or run the other way.

test system: 4-diphosphocytidyl-2-C-methyl-D-erythritol kinase IspE (bacterial, species not stated); test: Confirmatory Assay for Inhibitors of Human Galactokinase (GALK): CDP-Me assay counterscreen; settings: ATP depletion, Kinase-Glo luminescence; series mostly up to 115 µM; activity change, negative = inhibition: at the top concentration
Summary of the method: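 Luminescent read-out of ATP remaining (Kinase-Glo Plus) after 1 h at room temperature. Reaction: 0.25 ug/mL CDP-Me kinase, ATP 15 uM, CDP-ME 30 uM, HEPES pH8.0 buffer containing MgCl2, KCl, DTT and BSA.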

| SMILES | activity change, negative = inhibition |
| --- | --- |
| CCOC(=O)c1cc(-c2ccc(/C=C3/C(=O)N(c4ccc(C(=O)O)cc4)N=C3C)o2)ccc1Cl | -0.967% (inactive) |
| O=C1/C(=C\c2cc(Cl)c(O)c(Cl)c2)SC(=S)N1Cc1ccccc1 | 3.14% (inactive) |
| CCS(=O)(=O)C1=NN2C(=N)/C(=C\c3ccc(OS(=O)(=O)c4ccccc4)cc3)C(=O)N=C2S1 | -28.5% (inactive) |
| O=C(O)c1cccc(S(=O)(=O)N2CCC(n3nnc4cc(C(F)(F)F)ccc43)CC2)c1 | 1.46% (inactive) |
| CCS(=O)(=O)C1=NSC2=NC(=O)/C(=C\c3ccc(OS(=O)(=O)c4ccccc4)cc3)C(=N)N21 | -13.2% (inactive) |
| O=C(O)c1ccc(NC2=C/C(=N/S(=O)(=O)c3ccccc3)c3ccccc3C2=O)cc1 | -4.74% (inactive) |
| O=S(=O)(NCc1cccs1)c1ccc(Br)s1 | 2.41% (inactive) |
| S=c1[nH]nc(Cc2sc(-c3ccccc3)nc2-c2ccccc2)o1 | 1.28% (inactive) |
| Cc1snc(S(=O)(=O)/C(C#N)=N/Nc2ccc(C(F)(F)F)cc2)c1C#N | -2.03% (inactive) |
| CC(C)OC(=O)C(C(=O)C(F)(F)F)c1cc(NS(=O)(=O)c2ccc3ccccc3c2)c2ccccc2c1O (stereo unspecified) | 0.739% (inactive) |
| O=C1C(Cl)=C(N2CCC(C(=O)O)CC2)C(=O)c2ccccc21 | -7.29% (inactive) |
